{"source": "PubChem BioAssay (EPA / NIEHS)", "note": "Records with an inconclusive call do not appear. Active and inactive are the calls of the source. How the source made its calls: active means hit-call score of the fitted dose curve at least 0.9, where 1 is the maximum; inconclusive means response in the unintended direction; inactive means score below 0.9.", "data": [{"biological_target": "human Matrix Metalloproteinase-1 (MMP1), MMP1 (gene 4312) (UniProt P03956)", "sequence (P03956 whole entry, looked up)": "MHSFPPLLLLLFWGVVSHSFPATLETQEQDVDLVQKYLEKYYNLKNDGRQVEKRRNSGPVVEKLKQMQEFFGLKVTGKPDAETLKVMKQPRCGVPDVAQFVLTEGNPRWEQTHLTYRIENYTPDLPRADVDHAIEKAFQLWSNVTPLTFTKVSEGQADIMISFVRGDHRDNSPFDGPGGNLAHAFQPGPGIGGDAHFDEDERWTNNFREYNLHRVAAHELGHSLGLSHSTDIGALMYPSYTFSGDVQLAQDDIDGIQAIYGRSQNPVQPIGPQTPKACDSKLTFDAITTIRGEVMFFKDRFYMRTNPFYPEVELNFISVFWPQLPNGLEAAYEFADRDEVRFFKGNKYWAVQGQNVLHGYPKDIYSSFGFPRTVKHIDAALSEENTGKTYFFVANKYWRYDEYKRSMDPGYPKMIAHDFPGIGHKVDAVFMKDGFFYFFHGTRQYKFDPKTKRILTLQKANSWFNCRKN", "experiment": "NVS_ENZ_hMMP1: NovaScreen (NVS) Enzymatic Assay for human Matrix Metalloproteinase-1 (MMP1) (AID 2283181)", "method_in_brief": "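Human MMP1 enzyme activity measured by fluorescence 1 h after dosing, cell-free, with a specific substrate. Screened in duplicate at 25 uM; hits (e.g. 30% inhibition) run in concentration-response up to 50 uM; loss of signal versus DMSO.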", "values": [{"smiles": "c1ccc(C(O[C@@H]2CCCN(CCc3ccc4c(c3)OCO4)C2)c2ccccc2)cc1", "AC50": "8.81 µM (active)"}, {"smiles": "Cn1cnc2c1c(=O)[nH]c(=O)n2C", "outcome": "inactive"}, {"smiles": "O=P(OC(CCl)CCl)(OC(CCl)CCl)OC(CCl)CCl", "outcome": "inactive"}, {"smiles": "O=c1[nH]c2ccc(S(=O)CCN3CCC(Cc4ccc(F)cc4)CC3)cc2o1", "note": "(stereo not given)", "outcome": "inactive"}, {"smiles": "COc1ccc([N+](=O)[O-])cc1N", "AC50": "10.8 µM (active)"}, {"smiles": "CC(=O)S[C@H](C(=O)N[C@H]1Cc2ccccc2[C@H]2CCC[C@@H](C(=O)O)N2C1=O)C(C)C", "outcome": "inactive"}]}, {"biological_target": "human NIMA (Never In Mitosis Gene A)-Related Kinase 2 (NEK2), NEK2 (gene 4751) (UniProt P51955)", "sequence (P51955 whole entry, looked up)": "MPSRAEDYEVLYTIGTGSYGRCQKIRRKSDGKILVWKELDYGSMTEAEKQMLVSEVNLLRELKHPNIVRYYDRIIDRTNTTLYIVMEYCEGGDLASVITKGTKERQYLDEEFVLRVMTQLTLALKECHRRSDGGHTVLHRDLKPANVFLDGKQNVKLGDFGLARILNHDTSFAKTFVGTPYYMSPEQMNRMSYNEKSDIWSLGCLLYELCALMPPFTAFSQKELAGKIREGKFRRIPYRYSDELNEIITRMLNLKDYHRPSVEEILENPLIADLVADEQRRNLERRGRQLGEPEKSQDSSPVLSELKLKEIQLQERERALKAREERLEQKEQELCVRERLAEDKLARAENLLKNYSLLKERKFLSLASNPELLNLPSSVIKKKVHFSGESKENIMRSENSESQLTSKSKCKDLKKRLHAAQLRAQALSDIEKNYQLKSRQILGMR", "experiment": "NVS_ENZ_hNEK2: NovaScreen (NVS) Enzymatic Assay for human NIMA (Never In Mitosis Gene A)-Related Kinase 2 (NEK2) (AID 2283188)", "method_in_brief": "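Cell-free NEK2 enzyme activity after 1 h exposure, read by fluorescence with electrophoretic mobility shift separating substrate and product. Primary screen in duplicate at 25 uM; actives then run as concentration series. Loss of signal versus DMSO scored.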", "values": [{"smiles": "c1ccc(C(O[C@@H]2CCCN(CCc3ccc4c(c3)OCO4)C2)c2ccccc2)cc1", "outcome": "inactive"}, {"smiles": "CCCCC=O", "outcome": "inactive"}, {"smiles": "Cc1ccc2ncccc2c1", "outcome": "inactive"}, {"smiles": "O=CCCCC=O", "outcome": "inactive"}]}, {"biological_target": "human Phosphatase and Tensin Homolog (PTEN), PTEN (gene 5728) (UniProt P60484)", "sequence (P60484 whole entry, looked up)": "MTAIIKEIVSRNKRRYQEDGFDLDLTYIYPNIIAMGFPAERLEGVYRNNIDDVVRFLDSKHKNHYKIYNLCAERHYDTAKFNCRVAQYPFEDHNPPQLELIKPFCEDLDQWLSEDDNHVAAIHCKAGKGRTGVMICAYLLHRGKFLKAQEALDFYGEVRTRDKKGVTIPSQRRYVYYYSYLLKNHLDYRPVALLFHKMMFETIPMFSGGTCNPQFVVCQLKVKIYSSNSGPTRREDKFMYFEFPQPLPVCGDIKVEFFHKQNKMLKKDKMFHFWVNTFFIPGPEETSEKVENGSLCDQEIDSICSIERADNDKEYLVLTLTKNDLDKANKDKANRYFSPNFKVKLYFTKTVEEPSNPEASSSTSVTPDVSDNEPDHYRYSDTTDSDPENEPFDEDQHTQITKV", "experiment": "NVS_ENZ_hPTEN: NovaScreen (NVS) Enzymatic Assay for human Phosphatase and Tensin Homolog (PTEN) (AID 2283203)", "method_in_brief": "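Cell-free recombinant human PTEN with fluorescent substrate; product separated by electrophoretic mobility shift and read by fluorescence 1 h after dosing. Primary screen in duplicate at 25 uM, actives followed in concentration series versus DMSO.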", "values": [{"smiles": "COc1ccc(CCN2CCC(Nc3nc4ccccc4n3Cc3ccc(F)cc3)CC2)cc1", "outcome": "inactive"}, {"smiles": "CC(c1cc(C(C)(C)C)cc(C(C)(C)C)c1O)c1cc(C(C)(C)C)cc(C(C)(C)C)c1O", "AC50": "5.29 µM (active)"}, {"smiles": "CC/C=C\\C#N", "outcome": "inactive"}, {"smiles": "Cc1ccccc1S(N)(=O)=O", "outcome": "inactive"}, {"smiles": "Oc1ccc2c(c1)CCC2", "AC50": "1.62 µM (active)"}, {"smiles": "CCC(=O)O", "outcome": "inactive"}, {"smiles": "C#C[C@]1(O)CC[C@H]2[C@@H]3CCC4=Cc5oncc5C[C@]4(C)[C@H]3CC[C@@]21C", "AC50": "25 µM (active)"}, {"smiles": "CN(C)C(=S)SC(=S)N(C)C", "AC50": "18.9 µM (active)"}, {"smiles": "Fc1ccc(Br)cc1", "outcome": "inactive"}, {"smiles": "COc1cccc(OC)c1O", "outcome": "inactive"}, {"smiles": "N#Cc1ccc(CC(=NNC(=O)Nc2ccc(OC(F)(F)F)cc2)c2cccc(C(F)(F)F)c2)cc1", "outcome": "inactive"}, {"smiles": "CCCCCCCCCCc1ccccc1", "outcome": "inactive"}, {"smiles": "CCc1cccc(CC)c1N(COC)C(=O)CS(=O)(=O)O", "outcome": "inactive"}, {"smiles": "CCCCCCCCc1ccc(Nc2ccc(CCCCCCCC)cc2)cc1", "outcome": "inactive"}, {"smiles": "NC(=O)c1ccccc1Cl", "outcome": "inactive"}, {"smiles": "CC(=O)OCC=C(C)CCC=C(C)CCC=C(C)C", "outcome": "inactive"}, {"smiles": "CC(C)c1ccccc1N", "AC50": "12.4 µM (active)"}, {"smiles": "CO[Si](OC)(c1ccccc1)c1ccccc1", "outcome": "inactive"}, {"smiles": "C1CCC(SSC2CCCCC2)CC1", "outcome": "inactive"}, {"smiles": "S=c1[nH][nH]c(=S)s1", "AC50": "2.47 µM (active)"}, {"smiles": "O=C1C=CC(=O)O1", "outcome": "inactive"}, {"smiles": "CCCC(C)C=O", "note": "(stereo not given)", "outcome": "inactive"}, {"smiles": "Cc1cccc2c1ccc1ccccc12", "AC50": "13.8 µM (active)"}, {"smiles": "Nc1ccc(F)c([N+](=O)[O-])c1", "outcome": "inactive"}, {"smiles": "CC(C)c1cccc(C(C)C)c1N1C(=O)c2ccc(O)cc2C1=O", "outcome": "inactive"}, {"smiles": "CCOC(=O)[C@H](C)O", "outcome": "inactive"}, {"smiles": "Cc1cncc(C)c1", "outcome": "inactive"}]}, {"biological_target": "human Neonicotinoid receptor (NNR), CHRNA2 (gene 1135) (UniProt Q15822)", "sequence (Q15822 whole entry, looked up)": "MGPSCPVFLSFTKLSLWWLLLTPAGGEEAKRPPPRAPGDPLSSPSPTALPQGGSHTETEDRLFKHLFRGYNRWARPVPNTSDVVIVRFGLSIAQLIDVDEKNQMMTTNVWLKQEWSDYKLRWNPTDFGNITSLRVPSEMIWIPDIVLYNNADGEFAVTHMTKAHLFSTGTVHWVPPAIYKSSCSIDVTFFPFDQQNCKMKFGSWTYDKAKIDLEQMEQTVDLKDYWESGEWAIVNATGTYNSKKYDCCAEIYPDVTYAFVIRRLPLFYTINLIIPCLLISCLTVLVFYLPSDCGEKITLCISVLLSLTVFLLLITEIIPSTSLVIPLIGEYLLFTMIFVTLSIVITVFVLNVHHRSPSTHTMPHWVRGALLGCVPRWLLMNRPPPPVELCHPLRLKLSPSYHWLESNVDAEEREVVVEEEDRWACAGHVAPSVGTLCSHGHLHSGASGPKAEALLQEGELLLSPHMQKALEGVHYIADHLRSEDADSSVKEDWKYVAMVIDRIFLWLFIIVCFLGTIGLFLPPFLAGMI", "experiment": "NVS_LGIC_hNNR_NBungSens: NovaScreen (NVS) Ligand-Gated Ion Channel Assay for human Neonicotinoid receptor (NNR) (AID 2283313)", "method_in_brief": "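Radioligand displacement on human neuroblastoma membranes, 2 h, filter-based scintillation counting. Primary screen in duplicate at 25 uM; chemicals passing threshold (e.g. 30% inhibition) run singleton concentration-response to 50 uM; loss of binding fitted versus DMSO.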", "values": [{"smiles": "CN1CCC[C@H]1c1cccnc1", "AC50": "1.3 µM (active)"}, {"smiles": "Cn1cnc2c1c(=O)[nH]c(=O)n2C", "AC50": "15.4 µM (active)"}, {"smiles": "O=c1[nH]c2ccc(S(=O)CCN3CCC(Cc4ccc(F)cc4)CC3)cc2o1", "note": "(stereo not given)", "AC50": "5.31 µM (active)"}]}]}
